Hits are enriched below; roughly 12% of the tested compounds scored in any of these assays.
Pf growth 48h – inhibits P. falciparum growth in the first generation, 48 h | P. falciparum luciferase growth in erythrocytes, 48 h | Potency, µM (titrated, usually from 28.7 µM), for the others: at the highest dose activity change, negative = inhibition, hits mostly inhibitors | AID 504832 | hit rate 5.9% among 310,000; further: on the % scale 0 is the no-effect control and ±100 the full control effect
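Here the parasites carry a stable luciferase gene and grow inside erythrocytes in Albumax-based RPMI medium with compound for one erythrocytic cycle. Activity is scored as loss of luminescent signal.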
AmpC inh detg – inhibitors of E. coli AmpC beta-lactamase with detergent; hit rate 0.041% among 370,000; AmpC hydrolysis of nitrocefin, absorbance 480 nm, 0.01% Triton; Potency, µM (series often up to 114 µM), for inactives: at the top dose activity change, negative = inhibition, actives largely listed as inhibitors;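 further: 0% = no-compound wells and -100% = no-enzyme wells; nearly all actives have a fitted effect of over 25% in size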
Target sequence (P00811 whole entry, looked up): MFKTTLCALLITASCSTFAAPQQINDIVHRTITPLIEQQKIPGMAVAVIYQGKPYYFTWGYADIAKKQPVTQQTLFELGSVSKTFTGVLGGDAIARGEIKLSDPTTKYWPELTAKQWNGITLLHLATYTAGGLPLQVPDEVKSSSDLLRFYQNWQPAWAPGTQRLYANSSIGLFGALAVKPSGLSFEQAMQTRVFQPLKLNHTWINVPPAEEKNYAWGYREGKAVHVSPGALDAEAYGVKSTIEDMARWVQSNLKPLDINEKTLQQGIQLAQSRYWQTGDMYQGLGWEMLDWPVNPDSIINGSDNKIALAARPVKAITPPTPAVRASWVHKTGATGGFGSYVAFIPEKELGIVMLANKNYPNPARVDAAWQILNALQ
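AmpC (5.3 nM in the dispensed reagent) in 20 mM phosphate pH 7.0 with 0.01% (detergent screen) or 0.0001% Triton X-100 was preincubated with compounds for 15 min at room temperature. Nitrocefin was then added from an 800 uM solution, and hydrolysis was followed at 480 nm.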
Pf growth 96h – inhibits malaria parasite growth, 96 h | hit rate 6.9% among 320,000 | Potency, µM (titrated, usually from 28.7 µM), for inactives: top-dose activity change, negative = inhibition, most hits filed as inhibitors | P. falciparum luciferase reporter growth, 96 h; further: on the % scale 0 is the no-effect control and ±100 the full control effect
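Cell-based qHTS: luciferase-tagged P. falciparum in erythrocytes (2% hematocrit, 0.05% parasitemia final) incubated with compounds for 96 hours, 37 C, 5% CO2; luciferase detection reagent then added and luminescence measured.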
SARS PLP yeast – inhibitors of SARS-CoV papain-like protease in yeast. S. cerevisiae expressing SARS-CoV PLpro, growth rescue. Potency, µM (titrated, usually from 32.9 µM), inactives show at the highest dose activity, positive = growth rescue, most hits filed as activators. hit rate 0.19% among 330,000. AID 485353; calls by dose curve; further: 0% is about no effect; nearly all actives have a fitted effect of over 55% in size
Sm TGR inh – S. mansoni TGR enzyme inhibition | hit rate 3% among 360,000 | purified TGR, DTNB reduction, TNB absorbance 405 nm | Q962Y6 | Potency, µM (highest dose often 114 µM), for inactives: at the highest dose activity change, negative = inhibition, usual class: inhibitors; further: on the % scale 0 is the no-effect control and ±100 the full control effect; nearly all actives have a fitted effect of over 60% in size
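Kinetic colorimetric format: TGR-catalysed, NADPH-driven DTNB reduction monitored via TNB absorbance. Enzyme dispensed at 20 nM; compound exposure 15 min at room temperature before reaction start.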
AmpC inh no detg – inhibitors of E. coli AmpC beta-lactamase without detergent. P00811. AmpC nitrocefin hydrolysis, absorbance 480 nm, 0.0001% Triton. Potency, µM (highest dose often 57.1 µM), for the others: at the highest dose activity change, negative = inhibition, hits mostly inhibitors. hit rate 0.52% among 330,000. AID 485341;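 further: plate controls were no compound for no effect and no enzyme for full effect; nearly all actives have a fitted effect of over 20% in size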
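AmpC (5.3 nM in the dispensed reagent) in 20 mM phosphate pH 7.0 with 0.01% (detergent screen) or 0.0001% Triton X-100 was preincubated with compounds for 15 min at room temperature. Nitrocefin was then added from an 800 uM solution, and hydrolysis was followed at 480 nm.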
Active calls of the source: *; ? = inconclusive; / = no result given; [ ] = remark or other dose. Unless noted, the call rests on the fitted dose curve; in most records, active means well fitted curve in the direction sought with a large enough effect; inconclusive means small, poorly fitted or top-dose-only effect, or another doubt; inactive means no such curve, though single readings can be large; an effect the other way counts as inactive or inconclusive. Potency means the concentration at half of the fitted maximal effect.

SMILES	Pf growth 48h	AmpC inh detg	Pf growth 96h	SARS PLP yeast	Sm TGR inh	AmpC inh no detg
O=C(c1ccc2[nH]c3c(c2c1)CCCC3)N1CCN(c2ccc(F)cc2)CC1	-12.8%	?	-20.1%	-20.7%	-6.0%	-10.0%
COCCn1c(SCC(=O)NCc2ccccc2)nc2ccccc21	-0.2%	-6.9%	-19.9%	8.8%	-10.7%	2.6%
CCc1ccccc1Nc1nc(N)nc(COC(=O)C2CCN(C(=O)c3ccc(F)cc3)CC2)n1	11.7µM*	?	?	2.2%	-3.8%	93.5%
NS(=O)(=O)c1ccc(CCNc2ncnc3c2c(-c2ccccc2)cn3-c2ccc(F)cc2)cc1	?	1.3%	?	-4.0%	-1.5%	4.47µM*
O=C(NC1CCCCC1)c1ccc(-c2ccccc2[N+](=O)[O-])o1	156.4%	0.9%	-26.3%	-9.8%	-8.9%	279.5%
Cc1cc(C)cc(Nc2nc3ccccc3c(=O)[nH]2)c1	?	0.0%	?	-1.0%	-0.6%	-52.8%
C=CCN1CC2(c3ccccc3)CN(CC=C)CC(c3ccccc3)(C1)C2=O	7.1%	3.2%	?	-2.9%	0.2%	-7.5%
CCSc1c(C(=O)NC)ccc2c1C(=O)c1ccccc1C2=O	-9.1%	-6.1%	14.7µM*	0.9%	0.6%	-21.4%
COc1cccc(Cn2c(=O)n(CCc3ccccc3)c(=O)c3c2c2cc(OC)ccc2n3C)c1	/	-5.1%	/	/	2.5%	/
N#Cc1cccc(NCC(=O)Nc2cccc(S(=O)(=O)N3CCCCC3)c2)c1	13.1µM*	-6.1%	?	3.0%	-4.2%	-59.8%
O=C(CSc1nnc(CNC(=O)c2ccco2)o1)Nc1ccc(F)cc1	8.0%	-4.9%	10.4µM*	-2.0%	4.2%	-26.8%
Cc1c(Nc2c3c(c(C#N)c4nc5ccccc5n24)CCC3)c(=O)n(-c2ccccc2)n1C	-2.0%	-6.4%	13.0%	5.2%	31.6µM*	-16.5%
Cc1cc2nc(Sc3c([N+](=O)[O-])nc(C)n3Cc3ccccc3)[nH]c2cc1C	10.4µM*	-2.8%	?	8.9%	17.8µM*	-22.2%
CCOC(=O)[C@H]1[C@H]2COc3ccc(Cl)cc3[C@@H]2N2C(=O)CNC(=O)[C@@]12C	26.3%	-1.3%	?	-22.4%	?	-4.9%
Cc1cccc(C2(c3cccc(C)c3)OC(=O)c3ccccc32)c1	?	?	?	-24.2%	14.9%	-25.1%
O=C(Cn1nnc(-c2cccs2)n1)N1CCOCC1	9.6%	-1.5%	9.28µM*	1.4%	0.4%	-14.1%
CCN=C1S/C(=C\c2sccc2C)C(=O)N1CC	47.4%	-7.6%	-6.0%	2.6%	-4.4%	-9.5%
CCOc1ccc2nc3cc(NCc4ccc(OC)cc4)ccc3c(N)c2c1	2.33µM*	-10.3%	2.62µM*	-1.8%	-4.5%	-22.4%
NCCCCCc1cn([C@@H](CCC(=O)O)C(=O)NCCCCCCCCCCC(=O)N2CCNCC2)nn1	17.9%	?	2.7%	-4.0%	-13.2%	40.9%
COC(=O)c1cccc(NC2=NS(=O)(=O)c3ccccc32)c1	/	4.2%	/	/	4.0%	/
COc1ccc(OC)c(NC(=O)Cc2c(C)n(C(=O)c3ccc(Cl)cc3)c3ccc(OC)cc23)c1	/	-4.9%	/	/	5.0%	/
Cc1cc(CSc2ccccc2)ccc1NC(=O)c1ccc(CN2CCOCC2)cc1	-33.9%	-4.1%	2.94µM*	-4.2%	-6.9%	165.9%
OCCCn1c(-c2ccccc2)nc(=S)c2c1CCCC2	?	-5.8%	?	-1.4%	?	-13.8%
Cc1cccc(Nc2nnc(SCC(=O)c3c(N)n(C4CC4)c(=O)[nH]c3=O)s2)c1	-17.6%	-3.5%	6.57µM*	-2.7%	-10.0%	-16.3%
CC(=O)c1ccc(NC(=O)C(C)Oc2ccc(N(C)S(=O)(=O)c3ccc(C)cc3)cc2)cc1 (stereo not drawn)	14.7µM*	3.3%	13.1µM*	2.0%	-2.7%	-21.2%
SMILES	Pf growth 48h	AmpC inh detg	Pf growth 96h	SARS PLP yeast	Sm TGR inh	AmpC inh no detg
C/C(=N\NS(=O)(=O)c1ccc(Cl)c([N+](=O)[O-])c1)c1cc2ccccc2o1	/	?	20.8%	-3.8%	50.1µM*	-20.2%
COC(=O)c1ccccc1NC(=O)CN1CCC(NC(=O)c2ccccc2C)CC1	?	-15.7%	-16.5%	-1.8%	?	55.1%
CC(=O)NC1=C(NC2CCS(=O)(=O)C2)C(=O)c2ccccc2C1=O (stereo not drawn)	10.4µM*	3.2%	?	-59.8%	0.708µM*	-6.9%
Fc1ccc(CNC(=S)NCc2ccccc2)cc1	?	2.3%	?	4.7%	3.2%	-33.9%
c1ccc(-c2ccc(CN3CCSCC3)cc2)cc1	262.2%	-14.3%	13.1µM*	1.4%	-2.7%	-2.4%
COc1ccc(CCn2c(-c3ccccc3)nc3c(c(=O)c4ccccc4n3C)c2=O)cc1	0.0%	-10.6%	?	-28.0%	7.2%	-17.0%
Cc1ccc(C(=O)O)cc1Nc1nc2ccccc2n2nnnc12	/	-1.2%	/	/	-13.7%	/
COc1ccc(CCN2C(=O)c3[nH]nc(-c4ccccc4O)c3C2c2ccccc2)cc1OC (stereo not drawn)	9.28µM*	-13.1%	8.28µM*	2.9%	6.0%	-19.9%
Cc1ccc(NC(=O)CSc2ncnc3ccccc23)cc1S(=O)(=O)N1CCOCC1	11.7µM*	-9.0%	?	0.2%	13.0%	48.7%
CCCCCCN(C(=O)CCCCCN1C(=O)NC(c2ccc(-c3ccccc3)cc2)C(C(=O)OCc2ccccc2)=C1C)C(C(=O)NCCCC)C1CCCCC1 (stereo not drawn)	0.828µM*	-0.4%	2.62µM*	0.2%	2.2%	-12.1%
CC(C)(C)C(=O)NC1CC2CCCC(C1)N2C(=O)Nc1ccccc1 (stereo not drawn)	?	4.5%	?	?	-7.1%	-1.4%
CCOc1ccc(S(=O)(=O)NCCC(=O)N2CC=C(c3ccccc3)CC2)cc1	9.28µM*	-7.9%	?	-2.1%	-0.5%	3.5%
O=C(COc1ccc(Br)cc1)N1CCNC1=O	39.2%	-12.6%	12.1%	-1.3%	-10.2%	-9.8%
COC(=O)c1ccc(NC(=O)c2ccc(NC(=O)c3ccco3)cc2)cc1	?	2.5%	-7.1%	/	-8.1%	42.6%
CCC(C)n1c(SCc2ccc(F)cc2Cl)nc2ccsc2c1=O (stereo not drawn)	/	10.9%	/	/	1.2%	/
CC(=O)C1=C(O)C(=O)N(c2cc(C(C)(C)C)on2)C1c1ccc(Br)cc1 (stereo not drawn)	10.4µM*	?	/	1.0%	-8.7%	-35.1%
Cc1ccc(Cl)cc1N1CCN(c2cccc[n+]2C)CC1	4.15µM*	?	0.738µM*	-3.8%	4.3%	10.5%
CC1Oc2ccccc2N(CC(=O)NCCc2ccccc2)C1=O (stereo not drawn)	?	39.8µM*	-16.7%	7.4%	-7.2%	-1.9%

Screens: PubChem, National Center for Advancing Translational Sciences (NCATS)
